Reference: the supplement of paper PMC3545927
Some of the results follow. The hit rate among all sequences tested is not known here.

Target: furin, P09958
Assay: furin cleavage Z-score vs untreated control; higher = more cleavage, active = 3.5 or more, inactive = 1 or less, 8 variable residues between constant flanks
In short: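 Sequencing of released DNA, tagged with adapters by PCR, gave read counts used as abundance. That DNA was freed when purified furin cut N-terminally bead-bound 8-mer peptides fused to a cDNA oligonucleotide, in 0.01 ml reactions at 1:10 enzyme:substrate in 50 mM HEPES pH 7.5 with CaCl2 and NaCl, lasting 7.5, 15 or 30 min. The cleavage Z-score was the lowess-adjusted log count versus furin-free reactions, scaled by median absolute deviation.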

Chain of furin, P09958 (P09958 whole entry): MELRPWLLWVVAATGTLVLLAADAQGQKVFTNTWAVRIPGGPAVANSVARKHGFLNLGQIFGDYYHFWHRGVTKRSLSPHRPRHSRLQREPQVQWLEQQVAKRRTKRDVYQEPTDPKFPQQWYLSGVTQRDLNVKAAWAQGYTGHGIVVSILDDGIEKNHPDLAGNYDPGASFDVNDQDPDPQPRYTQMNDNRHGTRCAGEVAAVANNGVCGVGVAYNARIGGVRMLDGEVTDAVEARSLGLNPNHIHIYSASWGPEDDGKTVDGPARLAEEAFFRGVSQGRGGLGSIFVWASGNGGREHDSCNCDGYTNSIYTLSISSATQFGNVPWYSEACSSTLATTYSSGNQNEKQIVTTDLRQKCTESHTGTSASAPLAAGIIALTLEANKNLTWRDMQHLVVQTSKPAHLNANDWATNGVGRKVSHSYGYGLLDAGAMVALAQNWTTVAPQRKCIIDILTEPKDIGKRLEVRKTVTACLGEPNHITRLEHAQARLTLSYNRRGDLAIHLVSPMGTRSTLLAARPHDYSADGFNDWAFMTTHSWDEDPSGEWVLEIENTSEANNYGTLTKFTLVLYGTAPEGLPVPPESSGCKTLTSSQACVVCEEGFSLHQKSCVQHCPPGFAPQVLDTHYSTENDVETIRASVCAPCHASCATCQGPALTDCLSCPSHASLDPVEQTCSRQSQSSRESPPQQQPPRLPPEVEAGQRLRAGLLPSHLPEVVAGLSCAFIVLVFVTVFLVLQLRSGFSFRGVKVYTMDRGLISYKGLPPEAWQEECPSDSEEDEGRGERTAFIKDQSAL

Row | Sequence | furin cleavage Z-score (7.5 min) | furin cleavage Z-score (15 min) | furin cleavage Z-score (30 min)
1 | CADAEVVTSTAGNASASA [HC2283] | -0.438 (inactive) | 0.612 (inactive) | 0.657 (inactive)
2 | CAGNPAIASLAGNASASA [HC1052] | -0.886 (inactive) | -0.0897 (inactive) | -0.877 (inactive)
3 | CARPYCWHYPAGNASASA [HC402] | -0.0981 (inactive) | -0.342 (inactive) | -1.07 (inactive)
4 | CAMEECSQILAGNASASA [HC1744] | 0.778 (inactive) | 0.663 (inactive) | 0.94 (inactive)
5 | CALCTTPCSGAGNASASA [HC1945] | 0.463 (inactive) | -0.673 (inactive) | -0.438 (inactive)
6 | CARNRRAFGDAGNASASA [FS-2732] | 6.61 (active) | 9.22 (active) | 8.81 (active)
7 | CARNRRRVCKAGNASASA [FS-2162] | -0.833 (inactive) | -0.214 (inactive) | 0.898 (inactive)
8 | CARNRRVTRRAGNASASA [FS-2163] | 10.8 (active) | 11.8 (active) | 10.4 (active)
9 | CARNRRHIEKAGNASASA [FS-2283] | 6.22 (active) | 6.56 (active) | 6.5 (active)
10 | CARNSRFRCRAGNASASA [FS-3013] | 0.23 (inactive) | 0.474 (inactive) | 0.565 (inactive)
11 | CAKGKWVPGAAGNASASA [HC550] | 0.591 (inactive) | -0.0194 (inactive) | 1.21
12 | CAEVVKSTWVAGNASASA [HC131] | -2.1 (inactive) | -0.614 (inactive) | -0.545 (inactive)
13 | CAEVVTGTWVAGNASASA [HC142] | -0.000356 (inactive) | -0.439 (inactive) | 1.54
14 | CAVVMCSMSYAGNASASA [HC2026] | -0.445 (inactive) | 0.764 (inactive) | 0.688 (inactive)
15 | CAAKRRTKRDAGNASASA [FS-1509] | 13.3 (active) | 12.3 (active) | 8.72 (active)
16 | CAVKKRTKRDAGNASASA [FS-1579] | 13.7 (active) | 14.1 (active) | 11.3 (active)
17 | CAVVNTTKRDAGNASASA [FS-967] | 0.253 (inactive) | 1.14 | 0.849 (inactive)
18 | CAMEMEECSQAGNASASA [HC1786] | 0.949 (inactive) | -0.743 (inactive) | 0.205 (inactive)
19 | CALRGRSRRLAGNASASA [FS-135] | 3.28 | 5.92 (active) | 6.35 (active)
20 | CAWPTRRRRLAGNASASA [FS-109] | 8.56 (active) | 10.6 (active) | 9.39 (active)
21 | CACRARRRRLAGNASASA [FS-16] | 9.49 (active) | 9.51 (active) | 8.36 (active)
22 | CAMEECSQRLAGNASASA [HC1753] | 0.426 (inactive) | -0.514 (inactive) | 1.09
23 | CAQDVRCRRLAGNASASA [FS-478] | 1.46 | 1.58 | 0.0369 (inactive)
24 | CAQGERSRRLAGNASASA [FS-282] | 0.753 (inactive) | 4.38 (active) | 1.23
25 | CAIYQCCDLDAGNASASA [HC1490] | -1.27 (inactive) | -0.493 (inactive) | -0.515 (inactive)
26 | CAPCTINYTIAGNASASA [HC470] | -0.109 (inactive) | -0.36 (inactive) | -0.753 (inactive)
27 | CAEFEVPCHRAGNASASA [HC2447] | 1.12 | 0.425 (inactive) | 0.814 (inactive)
28 | CAEPARRRRLAGNASASA [FS-1193] | 3.5 (active) | 3.06 | 4.29 (active)
29 | CALRQRRRRLAGNASASA [FS-1233] | 7.25 (active) | 8.53 (active) | 7.51 (active)
30 | CAGRGRRRRLAGNASASA [FS-1204] | 0.638 (inactive) | 1.19 | 1.19
